Shown are actives, neighbours in structure and some others; about 19% of the full set was active somewhere.
SARS PLP yeast: qHTS of Yeast-based Assay for SARS-CoV PLP; hit rate 0.19% among 330,000; S. cerevisiae expressing SARS-CoV PLpro, growth rescue; AID 485353, 2010; Potency, µM (highest dose often 32.9 µM), most hits filed as activators; calls by dose curve; further: nearly all actives have a fitted effect of over 55% in size
Shiga toxin inh: A qHTS for Small Molecule Inhibitors of Shiga Toxin; Vero cells, Shiga toxin protein synthesis inhibition reporter; inhibition, % at 38.7 µM; hit rate 9.2% among 290,000; in the data active means inhibition mostly above about 28%, no sharp cut-off; inactive means mostly below about 43%
CHX counter: Cycloheximide Counterscreen for Small Molecule Inhibitors of Shiga Toxin; cell reporter, cycloheximide protein synthesis inhibition counterscreen; max response, %; hit rate 12% among 300,000; AID 2314, 2010; in the data active means max response mostly above about 13%, no sharp cut-off; inactive means mostly below about 14%; further: read at 38.3 µM for the half of the compounds with a filed dose
Pf growth 96h: Primary qHTS for delayed death inhibitors of the malarial parasite plastid, 96 hour incubation; Potency, µM (series often up to 28.7 µM), most hits filed as inhibitors; AID 504834, 2011; hit rate 6.9% among 320,000; P. falciparum luciferase reporter growth, 96 h
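P. falciparum expressing integrated firefly luciferase, in erythrocytes at 2% hematocrit, 0.05% parasitemia, incubated with compounds 96 h at 37 C, 5% CO2. Growth inhibition read as loss of luminescence; two-generation exposure targets delayed-death apicoplast inhibitors.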
AMA1-RON2 inh: qHTS for Inhibitors of AMA1-RON; Towards Development of Antimalarial Drug Lead: Primary Screen; Plasmodium falciparum AMA1 (3D7) - RON2 peptide interaction; AlphaScreen AMA1-biotinylated RON2 peptide binding; Potency, µM (highest dose often 58.2 µM), hits mostly inhibitors; hit rate 0.2% among 360,000; further: nearly all actives have a fitted effect of over 45% in size
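AMA1 (3D7) with his tag at 25 nM final met compounds first, then biotinylated RON2 peptide at 25 nM; detection used donor plus acceptor beads, 10 µg/mL apiece, read by AlphaScreen after 30 min at room temperature.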
Pf growth 48h: Primary qHTS for delayed death inhibitors of the malarial parasite plastid, 48 hour incubation; P. falciparum luciferase growth in erythrocytes, 48 h; Potency, µM (top dose mostly 28.7 µM), hits mostly inhibitors; hit rate 5.9% among 310,000; AID 504832, 2011
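Compounds are pin-transferred into medium, infected erythrocytes (2% hematocrit, 0.1% parasitemia final) are added, and plates sit one parasite generation at 37 C in 5% CO2. Detection reagent is then added and luminescence measured.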
Numbers stand for hits; i = inactive; ? = inconclusive; nt = not tested or not shown; [ ] = another dose, or the depositor's remark. Unless noted, the call rests on the fitted dose curve; in most records, active means well fitted curve in the direction sought with a large enough effect; inconclusive means small, poorly fitted or top-dose-only effect, or another doubt; inactive means no such curve, though single readings can be large; an effect the other way counts as inactive or inconclusive.

SMILES | SARS PLP yeast | Shiga toxin inh | CHX counter | Pf growth 96h | AMA1-RON2 inh | Pf growth 48h
OCC1OC(c2ccccc2)OC2COC(c3ccccc3)OC12 (stereo unspecified) | nt | nt | nt | nt | i | nt
O=C(NCc1ccc(F)cc1)C1CCCN(S(=O)(=O)c2ccc(Br)s2)C1 (stereo unspecified) | i | 55 | i | i | i | ?
CCOC(=O)CSc1nnc(CCCCCN2C(=O)c3cccc4cccc(c34)C2=O)o1 | i | i | i | i | i | ?
O=C(Nc1ccccc1)c1nnsc1S(=O)c1ccc(Cl)cc1 (stereo unspecified) | i | i | i | i | i | i
Cc1ccc(S(=O)(=O)N(C)c2ccc(C(=O)Nc3cccnc3)cc2)cc1 | i | i | i | 10µM | i | i
O=C(Nc1cccc(Cl)c1)Nc1ccc(Br)cc1F | i | 67.0 | 18.9 | ? | i | ?
COc1cccc(-c2cc3nc(-c4ccccc4)cc(N4CCCC(O)C4)n3n2)c1 (stereo unspecified) | i | i | i | i | i | 12µM
O=C(NCc1ccc(F)cc1)C1CCN(S(=O)(=O)c2ccc(Br)s2)CC1 | i | 37 | 15 | ? | i | 9.3µM
Cc1ccc(NC2CCCN(C(=O)CN3C(=O)c4ccccc4C3=O)C2)cc1C (stereo unspecified) | i | i | i | 15µM | i | ?
Cc1cc(OCC(=O)Nc2ncn[nH]2)ccc1Cl | i | nt | nt | 1.9µM | i | i
Cc1ccc(NC(=O)CSc2nnc(-c3ccccc3C)o2)cc1C | i | i | i | i | i | i
COCCNC(=O)c1cc(-c2ccc(-c3ccccc3)cc2)nc2ccccc12 | i | i | i | i | i | i
CC1CN(CC(=O)Nc2cccc(C(=O)Nc3cccc(C(F)(F)F)c3)c2)CC(C)O1 (stereo unspecified) | i | i | i | 0.15µM | i | nt
O=S(=O)(Nc1ccccc1)C1CCCCC1 | nt | nt | nt | nt | i | nt
c1ccc(CN2CCN(c3ncnc4c3[nH]c3ccccc34)CC2)cc1 | i | i | i | i | i | 0.93µM
COCCN(C(=S)Nc1cccc(OC)c1)C(C)c1cccs1 (stereo unspecified) | i | i | 15 | i | i | i
CCCCCCn1nc(C(=O)Nc2nc3c(s2)CCCC3)c2ccccc2c1=O | ? | i | i | ? | i | ?
Cc1cc(NC(=O)Nc2ccccc2F)ccc1Br | i | 77.2 | 55.0 | ? | i | i
COc1ccc(C(=O)CC(=O)c2ccccc2O)cc1OC | i | 79 | 34 | i | i | ?
CCc1nc2c(OCc3cc(Cl)cc(Cl)c3)cccn2c1N(C)C(=O)c1ccc(OC)cc1 | nt | nt | nt | nt | i | nt
COc1ccc(-c2ccc(SCC(=O)NCC3CCCO3)nn2)cc1OC (stereo unspecified) | i | i | 21 | i | i | i
c1ccc(-c2nc(N3CCCCCC3)c3ccccc3n2)nc1 | i | i | i | nt | i | 0.83µM
COc1ccc(CCNC(=O)Nc2ccc3nc([C@@H]4O[C@H](CO)[C@@H](O)[C@H](O)[C@H]4O)[nH]c3c2)cc1Br | nt | nt | nt | nt | i | nt
O=C(CC[C@H]1O[C@@H](n2ccc(=O)[nH]c2=O)[C@H](O)[C@@H]1O)N[C@H](Cc1ccccc1)C(=O)NCc1cccs1 | nt | nt | nt | nt | i | nt
O=C(CNC(=O)c1ccccc1)OC(C(=O)Nc1cc(C(F)(F)F)ccc1Cl)c1ccccc1 (stereo unspecified) | i | i | i | 13.1µM | i | nt
SMILES | SARS PLP yeast | Shiga toxin inh | CHX counter | Pf growth 96h | AMA1-RON2 inh | Pf growth 48h
CCOC(=O)C1=C(CS(=O)(=O)c2ccccc2)NC(=O)NC1c1cccc(OC)c1 (stereo unspecified) | i | i | i | i | i | ?
Cc1ccsc1/C=C/c1ccc2ccccc2n1 | i | 67 | 28 | i | i | i
Cc1nc(N(C)Cc2ccccc2)c2nnn(Cc3ccccc3)c2n1 | i | i | i | i | i | nt
CCCCn1c(N)c(N(CC(C)C)C(=O)c2cc(-c3ccc(F)cc3)nc3ccccc23)c(=O)[nH]c1=O | i | nt | nt | ? | i | 12µM
CCOC(=O)c1ccc(NC(=S)NCCc2ccc(F)cc2)cc1 | i | i | i | i | i | i
C[C@H]1O[C@H](C2CCCC2)CC2=C1C(=O)OC(C)(C)O2 | nt | nt | nt | nt | i | nt
CC1(C)Cc2ccccc2C(/C(=N\Nc2cccc(Cl)c2)C(N)=O)=N1 | i | i | i | i | ? | 5.86µM
COc1ccc(C(=O)Nc2nnc(SCC(=O)NC3CC3)s2)cc1 | i | 51 | 39 | ? | i | i
CCCCCCc1cc2cc(S(=O)(=O)c3ccc(Cl)cc3)c(=O)oc2cc1O | i | i | i | i | i | i
O=C(CCn1c(=O)sc2ccccc21)NCc1ccc2c(c1)OCO2 | i | i | 12 | i | i | i
COc1ccc(OC)c(-c2csc(N(Cc3ccco3)C(=O)c3cccs3)n2)c1 | i | i | i | ? | ? | 9.3µM
COc1ccc(NC(=O)Cn2nnc(C(=O)NCc3ccc4c(c3)OCO4)c2N)cc1 | i | i | i | i | i | i
O=C(N/N=C/c1ccsc1)c1ccccn1 | i | 70.1 | 27.6 | i | i | i
CC1(C)CCN(Cc2ccccc2)C1CC#N (stereo unspecified) | i | i | i | i | i | i
CCC1CCCCN1CCCNC(=O)Cn1ncn2nc(-c3ccc(OC)cc3)cc2c1=O (stereo unspecified) | i | 55 | 29 | ? | i | i
Cc1ccc(C2=NN(S(C)(=O)=O)C(c3cccs3)C2)cc1 (stereo unspecified) | i | 178 | 35 | i | i | i
COc1ccc(OCCN2CCC(C(=O)NC(c3ccc(Cl)cc3)c3cnccn3)CC2)cc1 (stereo unspecified) | nt | nt | nt | nt | i | nt
Nc1nc(-c2ccccn2)nc(N)c1Cc1ccc(Cl)cc1Cl | i | 56 | 37 | 1.3µM | i | 1.9µM
CCOC(=O)Cn1nc(-c2ccccc2)c(-c2ccccc2)nc1=O | i | i | i | i | i | i
COc1ccnc(Oc2ccc(C)cc2)c1C#N | i | 121.0 | 36.9 | i | i | i
Cc1c(C(=O)OC(C)C)sc(NC(=O)C2CCCO2)c1C(=O)OC(C)C (stereo unspecified) | i | i | i | 9.3µM | i | nt
CC(=O)Nc1ccccc1OCC(=O)NCC(F)(F)F | i | i | i | i | i | i
Oc1ccc(-c2nccc(-c3ccc(F)cc3)n2)cc1 | i | 88.0 | 80.7 | i | i | i
Cc1cccc(SC2CCN(C(=O)C3CCC(=O)N(C4CC4)C3)CC2)c1 (stereo unspecified) | i | i | i | ? | i | i
CCOC(=O)c1ccc(N=Cc2cnc(N)nc2N)cc1 | nt | nt | nt | nt | i | nt
